From PubChem BioAssay (NCATS)
Records with an inconclusive call do not appear. The source made the active and inactive calls. The call rests on the fitted dose curve; in most records, active means well fitted inhibition curve with a large enough effect; inconclusive means small, poorly fitted or top-dose-only effect; inactive means no such curve, though single readings can be large or run the other way.

The molecules below were run against Cytochrome P450 3A4 (Homo sapiens) (UniProt P08684) (assay: qHTS Assay for Inhibitors and Substrates of Cytochrome P450 3A4 (AID 884; further: nearly all actives have a fitted effect of over 50% in size)). Conditions: recombinant CYP3A4, Luciferin-PPXE luminescence; series mostly up to 57.1 µM.
Chain of Cytochrome P450 3A4 (Homo sapiens) (P08684 whole entry, looked up): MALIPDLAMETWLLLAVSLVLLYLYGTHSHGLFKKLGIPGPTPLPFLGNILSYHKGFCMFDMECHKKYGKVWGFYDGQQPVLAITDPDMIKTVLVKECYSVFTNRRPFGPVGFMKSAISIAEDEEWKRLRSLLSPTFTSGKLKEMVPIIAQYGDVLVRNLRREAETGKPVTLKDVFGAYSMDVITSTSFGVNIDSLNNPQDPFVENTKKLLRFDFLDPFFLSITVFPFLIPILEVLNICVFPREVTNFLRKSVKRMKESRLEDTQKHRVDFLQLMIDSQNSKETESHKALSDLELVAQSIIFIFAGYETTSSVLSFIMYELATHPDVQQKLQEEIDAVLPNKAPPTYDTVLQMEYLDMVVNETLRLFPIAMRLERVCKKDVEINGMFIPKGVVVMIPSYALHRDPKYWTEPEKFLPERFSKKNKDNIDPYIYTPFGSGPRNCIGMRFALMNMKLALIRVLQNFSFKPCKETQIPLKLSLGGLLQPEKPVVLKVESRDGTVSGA
Protocol: NIH Molecular Libraries Screening Centers Network [MLSCN]
NIH Chemical Genomics Center [NCGC]
The P450 gene superfamily is involved in the metabolism and clearance of xenobiotics. This assay used human CYP3A4 to measure the dealkylation of luciferin-6' phenylpiperazinylyl (Luciferin-PPXE; […]) to luciferin. The luciferin is then measured by luminescence after the addition of a luciferase detection reagent. Luciferin-PPXE concentration in the assay was equal to its KM for CYP3A4. Inhibitors and some substrates limit the production of luciferin, and decrease measured luminescence.
NCGC Assay Protocol Summary:
Two uL of enzyme and substrate mix (final concentrations: 20nM CYP3A4, 25uM Luciferin-PPXE, 200mM KPO4) were dispensed into a white, solid bottom 1536-well microtiter plate. 23nL of compound was transferred by a pin tool. The plate was incubated at RT for 10 min. Two uL of an NADPH regeneration solution (Promega supplied reagent) was dispensed and the reaction was allowed to continue for 60 min at RT. Then the reaction was stopped by reconstituted luciferin detection buffer. After another 20 min of incubation the plate was read on the ViewLux (Perkin Elmer) at 60 sec exposure and 2x2 binning. This protocol was carried out with Promega-Glo reagents and further information can be found at http://www.promega.com/tbs/tb325/tb325.pdf. Data were normalized to the to AC100 inhibition (57 uM ketoconazole).
Keywords: P450, CYP3A4, Luciferase, MLSMR, MLSCN, NIH Roadmap, qHTS, NCGC
In the case of `CC(=O)CC(c1ccccc1)c1c(O)c2ccccc2oc1=O` (configuration not stated), the outcome is reported as “inactive”.
In the case of `CNS(=O)(=O)Cc1ccc2[nH]cc(CCN(C)C)c2c1`, the outcome is reported as “inactive”.
`COC(=O)Nc1nc2ccc(C(=O)c3ccccc3)cc2[nH]1` was tested, and the outcome was “inactive”.
In the case of `CCn1cc(C(=O)O)c(=O)c2cc(F)c(N3CCNCC3)nc21`, the outcome is reported as “inactive”.
For `Nc1nc(N)c2nc(CNc3ccc(C(=O)NC(CCC(=O)O)C(=O)O)cc3)cnc2n1` (configuration not stated), the outcome was “inactive”.
For `Cn1c(=O)c2c(ncn2CC(O)CO)n(C)c1=O` (configuration not stated), the outcome was “inactive”.
In the case of `COc1c(N2CCNC(C)C2)c(F)cc2c(=O)c(C(=O)O)cn(C3CC3)c12` (configuration not stated), the outcome is reported as “inactive”.
In the case of `Cc1ccnc2c1NC(=O)c1cccnc1N2C1CC1`, the outcome is reported as “inactive”.
For `Nc1nc(=S)c2[nH]cnc2[nH]1`, the outcome was “inactive”.
`NS(=O)(=O)c1cc2c(cc1Cl)NC(C(Cl)Cl)NS2(=O)=O` (configuration not stated) was tested, and the outcome was “inactive”.
In the case of `CN(C)CCc1c[nH]c2ccc(CS(=O)(=O)N3CCCC3)cc12`, the outcome is reported as “inactive”.
In the case of `Nc1ccc(S(=O)(=O)Nc2ccccn2)cc1`, the outcome is reported as “inactive”.
With `O=S(=O)(O)CCS` the outcome was “inactive”.
With `CCc1c2c(nc3ccc(OC(=O)N4CCC(N5CCCCC5)CC4)cc13)-c1cc3c(c(=O)n1C2)COC(=O)[C@]3(O)CC` the outcome was “inactive”.
`O=C(O)c1cccnc1` was tested, and the outcome was “inactive”.
`Cc1ncc([N+](=O)[O-])n1CCO` was tested, and the outcome was “inactive”.
With `Cc1noc(NS(=O)(=O)c2ccc(N)cc2)c1C` the outcome was “inactive”.
For `CCCCOc1ccc(CC(=O)NO)cc1`, the outcome was “inactive”.
In the case of `COc1ccc2c(c1)c(CC(=O)OCC(=O)O)c(C)n2C(=O)c1ccc(Cl)cc1`, the outcome is reported as “inactive”.
`COC(=O)Nc1nc2ccc(Sc3ccccc3)cc2[nH]1` was tested, and the outcome was “inactive”.
For `CC(=O)[C@H]1CC[C@H]2[C@@H]3CCC4=CC(=O)CC[C@]4(C)[C@H]3CC[C@]12C`, the outcome was “inactive”.
For `COc1ccc(C(=O)CC(=O)c2ccc(C(C)(C)C)cc2)cc1`, the outcome was “inactive”.
With `O=c1oc2c(O)c(O)cc3c(=O)oc4c(O)c(O)cc1c4c23` the outcome was “inactive”.
With `COc1ccccc1OCC(O)COC(N)=O` (configuration not stated) the outcome was “inactive”.
For `Cc1nnc(NS(=O)(=O)c2ccc(N)cc2)s1`, the outcome was “inactive”.
With `O=C(O)c1cc(=O)[nH]c(=O)[nH]1` the outcome was “inactive”.
`COc1cnc(NS(=O)(=O)c2ccc(N)cc2)nc1` was tested, and the outcome was “inactive”.
